# Reference: PubChem BioAssay (NCI)
# About 83,000 compounds went through this panel and 20% of them were active in at least one assay; those are over-represented in the sample as a whole.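 Results are percent growth after 48 hours of single-concentration exposure. 100 means growth as in untreated cells, lower positive values show inhibition; negative values down to -100 show cell death.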 Unmarked numbers belong to inactive results. The source made the active and inactive calls. Rule for the calls: active = growth percent below 10; inactive = the rest.
# Experiments:
# Assay in all cases: NCI-60 one-dose screen, 48 h (100 = growth as untreated, 0 = no growth, -100 = all killed)
# Conditions in all cases: 10 µM unless noted
# SK-MEL-2 melanoma = test system: SK-MEL-2 melanoma
# EKVX NSCLC = test system: EKVX NSCLC
# SN12C renal = test system: SN12C renal
# UO-31 renal = test system: UO-31 renal
# ACHN renal = test system: ACHN renal
# CAKI-1 renal = test system: CAKI-1 renal
# A498 renal = test system: A498 renal
# CCRF-CEM leukemia = test system: CCRF-CEM leukemia
# MOLT-4 leukemia = test system: MOLT-4 leukemia
# SR leukemia = test system: SR leukemia
# RPMI-8226 leukemia = test system: RPMI-8226 leukemia
# OVCAR-8 ovarian = test system: OVCAR-8 ovarian
# OVCAR-5 ovarian = test system: OVCAR-5 ovarian
# OVCAR-4 ovarian = test system: OVCAR-4 ovarian
# SK-OV-3 ovarian = test system: SK-OV-3 ovarian
# IGROV1 ovarian = test system: IGROV1 ovarian
# OVCAR-3 ovarian = test system: OVCAR-3 ovarian
# HS 578T breast = test system: HS 578T breast
# NCI/ADR-RES ovarian = test system: NCI/ADR-RES ovarian
# TK-10 renal = test system: TK-10 renal
Structure (SMILES),growth (SK-MEL-2 melanoma),growth (EKVX NSCLC),growth (SN12C renal),growth (UO-31 renal),growth (ACHN renal),growth (CAKI-1 renal),growth (A498 renal),growth (CCRF-CEM leukemia),growth (MOLT-4 leukemia),growth (SR leukemia),growth (RPMI-8226 leukemia),growth (OVCAR-8 ovarian),growth (OVCAR-5 ovarian),growth (OVCAR-4 ovarian),growth (SK-OV-3 ovarian),growth (IGROV1 ovarian),growth (OVCAR-3 ovarian),growth (HS 578T breast),growth (NCI/ADR-RES ovarian),growth (TK-10 renal)
Clc1ccccc1C(c1ccccc1)(c1ccccc1)n1ccnc1,48.3%,25.9%,48.2%,12.1%,32.7%,20.6%,58.7%,21.5%,17.3%,19.2%,18.7%,29.1%,57.8%,33.2%,69.3%,55.5%,29.3%,58.2%,33.1%,–
Clc1ccc(-n2ncc3c(NCCCN4CCOCC4)ncnc32)cc1,108%,92.9%,99.1%,79.6%,96.4%,107%,104%,94.4%,97.7%,88.9%,93.7%,100%,92.2%,102%,93.1%,–,105%,91.5%,86.8%,–
O=C(CCl)N1c2ccccc2Sc2c1ccc1ccccc21,82.7%,96.1%,73.8%,70.4%,78.7%,80.7%,110%,6.54% (active),12%,12.9%,36.1%,64.2%,108%,–,106%,34.4%,74.3%,82.1%,75.3%,–
S=C=Nc1ccc(N2CCOCC2)cc1,97.8%,91.7%,104%,84.5%,96.1%,95.9%,96.5%,80.6%,92.5%,71.2%,87.8%,102%,97.6%,106%,93%,96.9%,109%,99.3%,101%,–
COc1cc([C@@H]2c3cc4c(cc3[C@H](OC3OC5COC(c6ccccc6)OC5C(O)C3O)[C@H]3COC(=O)[C@H]23)OCO4)cc(OC)c1OC (stereo not given in full),2.6% (active),74.7%,41.8%,35.2%,32.6%,31%,26.2%,16.2%,-7.44% (active),-25.4% (active),-21.4% (active),29.4%,38.1%,45.3%,83.1%,-45.7% (active),61.8%,-30% (active),-38.9% (active),–
CCCOS(=O)(=O)c1ccccc1,114%,110%,103%,83.3%,102%,91.8%,100%,6.52% (active),107%,108%,71.2%,104%,93%,123%,91.9%,104%,107%,126%,110%,–
Cc1ccc(/C=C2\CNC/C(=C\c3ccc(C)cc3)C2=O)cc1,61%,-67.4% (active),-61.3% (active),-81.2% (active),-82.5% (active),-44.1% (active),–,-3.56% (active),-11.4% (active),-2.99% (active),-30.6% (active),–,-28.4% (active),9.79% (active),30.5%,-71.2% (active),-58.5% (active),–,-51.3% (active),–
O=C(NOC(=O)c1ccccc1)c1ccccc1,97%,95.7%,108%,–,101%,86.5%,94.6%,70.6%,93%,84.5%,75.7%,119%,109%,105%,109%,107%,115%,83.5%,93.7%,97.8%
CCOC(=O)C1(C)CCCC1N (stereo not given),113%,108%,101%,83.7%,106%,87.6%,106%,103%,103%,90.1%,109%,106%,106%,99.2%,131%,–,104%,98.5%,116%,–
Oc1ccc(Cl)cc1C(c1cc(Cl)ccc1O)C(Cl)(Cl)Cl,49.2%,13.7%,-4.47% (active),40.8%,-7.96% (active),36.8%,23.4%,19.1%,2.12% (active),-25.2% (active),11.5%,29.6%,8.25% (active),20.6%,32%,–,-16.9% (active),0.476% (active),4.17% (active),–
CCCCCCCCCCCCCCCc1ccc(C(=O)C[n+]2ccccc2)cc1,-80.9% (active),-51.6% (active),-60.7% (active),-97.2% (active),-49.3% (active),–,41.1%,-62.1% (active),-76.3% (active),–,-62.2% (active),-46.7% (active),-44.1% (active),34.9%,-50.7% (active),–,-93.1% (active),-37.3% (active),-21.5% (active),–
O=C1c2ccccc2Cc2cccc(Cl)c21,87.5%,104%,97.3%,82.9%,98.9%,99.1%,64.3%,98.8%,39.6%,64.1%,106%,108%,93.9%,108%,98%,–,108%,112%,96%,–
Clc1ccc(Cc2nc3ccccc3s2)cc1,110%,86.5%,86.1%,61.2%,98.5%,96.3%,117%,93.1%,92.6%,84.4%,101%,102%,–,91%,128%,–,98.1%,100%,94.9%,–
O=C(c1ccccc1)C(Br)C(Br)c1ccccc1 (stereo not given),75.5%,108%,104%,–,18.8%,-50.2% (active),88.4%,-14% (active),47.5%,31.4%,-3.12% (active),78.8%,104%,90.2%,115%,-22.3% (active),-10.9% (active),104%,117%,103%
COC(=O)c1ccc(=O)c2nc3/c(=C/O)c(O)cc(=O)c3[nH]c12,-7.27% (active),35.3%,-5.75% (active),5.33% (active),28.5%,21.5%,1.77% (active),12.6%,3.55% (active),-11.4% (active),51.1%,12.2%,54.7%,47.4%,52%,-61.2% (active),-4.24% (active),-10.3% (active),11%,–
CCN1CCCC(Nc2cc(C)nc(/N=C(/N)Nc3ccc(Cl)c(Cl)c3)n2)C1 (stereo not given),-72.7% (active),31.4%,1.64% (active),-81.4% (active),-25.1% (active),-40.6% (active),-49.1% (active),-16.4% (active),-35.4% (active),-60.3% (active),-31.6% (active),-21.5% (active),13%,-17.3% (active),6.57% (active),–,-49% (active),-37.8% (active),17.2%,–
